According to the supplement of paper PMC10681739:

Legend:
ETS1 = target: T1, ETS1 (UniProt P14921); test: ETS1 binding intensity (PBM fluorescence), ETS1 alone (arbitrary fluorescence units); higher = stronger binding; conditions: ETS1 concentration 1 nM; RUNX1 concentration 0 nM
T1 sequence: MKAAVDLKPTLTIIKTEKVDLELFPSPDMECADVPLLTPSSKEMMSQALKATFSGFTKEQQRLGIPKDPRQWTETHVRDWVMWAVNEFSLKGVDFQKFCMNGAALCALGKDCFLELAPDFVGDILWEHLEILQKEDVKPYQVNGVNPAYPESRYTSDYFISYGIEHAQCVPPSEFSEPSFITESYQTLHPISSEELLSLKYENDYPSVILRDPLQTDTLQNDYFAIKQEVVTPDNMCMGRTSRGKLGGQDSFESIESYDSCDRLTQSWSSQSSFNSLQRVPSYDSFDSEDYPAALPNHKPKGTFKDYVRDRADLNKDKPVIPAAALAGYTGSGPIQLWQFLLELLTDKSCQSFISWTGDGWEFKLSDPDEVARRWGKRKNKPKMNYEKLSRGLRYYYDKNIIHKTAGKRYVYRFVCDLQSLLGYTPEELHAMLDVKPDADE

RUNX1 [1] = target: RUNX1 (UniProt Q01196); test: RUNX1 binding intensity (PBM fluorescence), RUNX1 alone (arbitrary fluorescence units); higher = stronger binding; conditions: RUNX1 concentration 2 nM; ETS1 concentration 0 nM
Experimental: (§1)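 Cooperative gcPBM on 36-bp genomic probes with neighbouring ETS1 and RUNX1 sites. Recombinant human RUNX1 (2 nM) was incubated alone or with ETS1 (25 nM) and detected with anti-RUNX1 antibody plus Alexa488 secondary. Values are medians over 4 replicate spots; the RUNX1+ETS1 data were normalised to the RUNX1-only data. The probes sit in constant array flanks that are not printed.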

RUNX1 [2] = target: RUNX1 (UniProt Q01196); test: RUNX1 binding intensity (PBM fluorescence) in presence of ETS1, normalised to RUNX1-only experiment (arbitrary fluorescence units); higher = stronger binding; conditions: RUNX1 concentration 2 nM; ETS1 concentration 25 nM
Experimental: as §1
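Wherever RUNX1 binding intensity (PBM fluorescence) in presence of ETS1, normalised to RUNX1-only experiment is given: Full-length recombinant human ETS1 or RUNX1 bound to double-stranded 36-bp genomic probes on microarrays, detected by protein-specific primary antibody and Alexa488 secondary, spot fluorescence as median of four replicate spots.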
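Wherever RUNX1 binding intensity (PBM fluorescence), RUNX1 alone is given: Full-length recombinant human RUNX1 bound to double-stranded 36-bp genomic probes on a high-density microarray, scored as Alexa488 fluorescence per spot via anti-RUNX1 antibody, median of four replicate spots.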

RUNX1, sequence (Q01196 whole entry): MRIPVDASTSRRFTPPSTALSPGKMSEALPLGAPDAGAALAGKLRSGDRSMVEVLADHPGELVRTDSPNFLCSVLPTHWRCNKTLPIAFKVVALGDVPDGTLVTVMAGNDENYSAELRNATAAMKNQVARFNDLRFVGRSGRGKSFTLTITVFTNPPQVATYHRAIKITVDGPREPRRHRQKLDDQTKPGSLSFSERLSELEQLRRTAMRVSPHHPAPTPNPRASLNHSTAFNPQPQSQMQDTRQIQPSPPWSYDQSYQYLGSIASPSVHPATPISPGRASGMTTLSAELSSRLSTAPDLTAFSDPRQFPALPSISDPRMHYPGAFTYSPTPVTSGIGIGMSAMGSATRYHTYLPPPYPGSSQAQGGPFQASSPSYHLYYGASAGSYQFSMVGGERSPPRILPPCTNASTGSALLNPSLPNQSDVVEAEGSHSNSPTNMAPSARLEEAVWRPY

Sequence | ETS1 binding intensity (ETS1) | RUNX1 binding intensity (RUNX1 [1]) | RUNX1 binding intensity (RUNX1 [2])
CATGGGGAGGAGGAAGTGGTGGCGGCCGCAGGCCAG | 1040 | 799 | 1070
TCCTCCATGCAGGAAAACCTCTGTGGTCTGGGAGCT | 438 | 867 | 862
ACAGGCTGTCTGCTTCCGTCAGCGGTTATTCCCTTG | 523 | 882 | 1340
AAAGAACTTCCTGAGGTGCTTGAGGTTAGGCTATGG | 487 | 727 | 1660
AGCAGGTATACCACTTCCTGTGGTTATCATTTGAGG | 2330 | 966 | 6540
TTTCTGACACTCTCAGGATGTGGGTTTTCACACTGT | 1190 | 828 | 1320
GGACAGGAAGTTCCTGCAGCTTCTACCACAAACCTA | 2450 | 829 | 1420
ATAGACTCAGGAAGTGATTGTGGTAAGATTCTATAT | 1460 | 829 | 1440
CACTTCCTGTCAAAGCCAGTTCCTTAACCGCTTAGG | 1610 | 948 | 2930
CTGAAACAGGAAGCTGAGGGTGCGGTTGGGGGAGGA | 2210 | 811 | 1520
AAAACAAGGACTTCCGCCTCCCTGCGGTCCCTCCCC | 2140 | 894 | 1880
GTTCAGCAGGAAGTGGATGTGGATGTGTGGTTGCCA | 3230 | 826 | 1290
ATCTTTTGATGAGGATGTGGTTTCCAGGCAGGTGCT | 836 | 902 | 1620
